Most compounds without a hit are left out; they make up all but 6.1% or so of the library.
Gal4-VP16 FLuc – counter-screen for ROR gamma inhibitors: Gal4-VP16 reporter. Drosophila S2 Gal4-VP16 UAS-luciferase, luminescence, 20 h. Potency, µM (highest dose often 53.6 µM), for inactives: top-dose activity, negative = inhibition, actives largely listed as inhibitors. hit rate 3.5% among 310,000. AID 2546;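 note: Gal4-VP16 expression switched on by copper sulfate through the metallothionein promoter; % is set by controls: 0 for no effect and ±100 for the full control effect; nearly all actives have a fitted effect of over 50% in size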
TGFb SMAD3 inh – TGF-b pathway inhibition | HepG2 CAGA-GFP TGF-b/SMAD3 reporter, GFP fluorescence, 18 h; TGF-beta stimulated, 500 pg/mL final | hit rate 1.2% among 410,000 | Potency, µM (series often up to 46.1 µM), for the others: at the top dose activity, negative = inhibition, hits mostly inhibitors; note: % is set by controls: 0 for no effect and ±100 for the full control effect; nearly all actives have a fitted effect of over 65% in size
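HEPG2 CAGA-GFP cells (1000/well, DMEM with 1% FBS) were pre-incubated 2 h at 37 degrees C, given compound by pin tool, then stimulated with TGF-beta at 500 pg/mL final for 18 h before per-cell GFP fluorescence imaging.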
ATXN2 expr inh – inhibitors of ATXN2 expression. HEK-293 ATXN2-luciferase reporter, luminescence, 24 h. Potency, µM (doses to about 57 µM), for inactives: top-dose activity change, negative = inhibition, most hits filed as inhibitors. hit rate 0.72% among 360,000. AID 1745845; note: % is set by controls: 0 for no effect and ±100 for the full control effect; nearly all actives have a fitted effect of over 55% in size
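ATXN2-luciferase reporter cells (luciferase flanked by upstream and downstream ATXN2 gene portions) were treated 24 h at 37 °C with compounds at up to 57 uM. SteadyGlo luminescence gave expression; GF-AFC fluorescence gave viability.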
HepG2 viability – HepG2 cytotoxicity, counter-screen for TGF-b inhibitors | AID 588856 | Potency, µM (titrated, usually from 46.1 µM), for inactives: at the highest dose activity change, negative = cytotoxicity, usual class: cytotoxic | HepG2 CAGA-GFP viability, ATP luminescence, 18 h | hit rate 0.76% among 410,000
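CellTiter-Glo luminescence gave cytotoxicity after 18 hours at 37 degrees C. The cells were HepG2 CAGA-GFP in 1% FBS DMEM, stimulated with 500 pg/mL TGF-beta after compound addition. %Activity was normalised to no-cell wells (complete cell-killing) and DMSO (no toxicity), and curves were fitted and classified.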
RORgamma inh – inhibitors of mouse ROR gamma transcriptional activity; P51450; Drosophila S2 Gal4-RORgamma UAS-luciferase reporter, 20 h; Potency, µM (titrated, usually from 53.6 µM), inactives show top-dose activity change, negative = inhibition, hits mostly inhibitors; hit rate 5.4% among 310,000; note: % is set by controls: 0 for no effect and ±100 for the full control effect; nearly all actives have a fitted effect of over 60% in size
Target sequence (P51450 whole entry, looked up, the tested form may be a part): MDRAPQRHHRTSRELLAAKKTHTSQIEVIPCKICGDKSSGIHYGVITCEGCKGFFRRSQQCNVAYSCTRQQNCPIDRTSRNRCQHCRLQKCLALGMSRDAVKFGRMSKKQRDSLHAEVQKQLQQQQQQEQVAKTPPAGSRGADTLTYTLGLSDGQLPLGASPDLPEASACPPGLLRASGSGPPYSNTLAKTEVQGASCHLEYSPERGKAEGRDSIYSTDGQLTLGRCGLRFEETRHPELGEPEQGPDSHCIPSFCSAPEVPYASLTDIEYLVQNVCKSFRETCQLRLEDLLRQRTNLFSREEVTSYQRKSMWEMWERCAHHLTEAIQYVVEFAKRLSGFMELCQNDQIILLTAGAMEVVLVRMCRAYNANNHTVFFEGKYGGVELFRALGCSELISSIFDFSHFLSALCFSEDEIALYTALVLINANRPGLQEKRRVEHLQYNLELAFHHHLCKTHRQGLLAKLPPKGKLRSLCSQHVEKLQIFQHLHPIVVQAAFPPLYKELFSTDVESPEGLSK
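Drosophila S2 cells stably expressing Gal4-DBD/mouse RORγ fusion under metallothionein promoter plus UAS-luciferase; compound 1 h, then 700 uM CuSO4 induction for 20 h at ambient temperature; inhibition read as reduced luminescence.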
S2 tox – reduces viability in counter-screen for ATXN expression inhibitors. Potency, µM (titrated, usually from 56.7 µM), hits mostly cytotoxic. hit rate 0.49% among 400,000. AID 651635. S2 cells (HEK-293 line with an ATXN2-luciferase reporter) viability, CellTiter-Fluor protease fluorescence, 24 h; note: nearly all actives have a fitted effect of over 40% in size
* = called active by the depositor; i = inactive; ? = inconclusive; nt = no result given; [ ] = another dose, or the depositor's remark. Calls come from the whole dose curve; as a rule, active = well fitted curve in the direction sought with a large enough effect; inconclusive = small, poorly fitted or top-dose-only effect, or another doubt; inactive = no such curve, though single readings can be large; an effect the other way counts as inactive or inconclusive. Potency is the fitted concentration of half-maximal effect.

SMILES | Gal4-VP16 FLuc | TGFb SMAD3 inh | ATXN2 expr inh | HepG2 viability | RORgamma inh | S2 tox
O=C(Nc1ccc(Cl)cc1Cl)[C@@H]1CC=C[C@@H]2CCN(Cc3ccccc3)C(=O)[C@@H]21 | nt | -23.8% | nt | -0.4% | nt | nt
CCn1c(-c2cccc(OC)c2)nc2cc(NC(C)=O)cc(C(=O)N3CCC[C@H]3C(=O)OC)c21 | nt | nt | nt | nt | nt | i
CC1=NN(C(N)=S)C(=O)C1N=Nc1ccccc1 (configuration not stated) | 0.891µM* | -13.5% | nt | -1.7% | 0.199µM* | ?
Oc1c(Cl)cc(CN2CCCCC2)c2cccnc12 | 3.55µM* | nt | nt | nt | 4.47µM* | nt
COc1cc(OC)c(OC)cc1CN1CCOc2ccc(CN3C[C@@H](C)O[C@@H](C)C3)cc2C1 | nt | nt | nt | nt | nt | i
Cc1cc(Cl)ccc1NC(=S)NCc1ccco1 | 10µM* | 2.6% | 8.1% | 2.7% | ? | i
O=[N+]([O-])c1ccc2c(c1)C=C/C2=C\c1ccc(C=S)cc1 | nt | -1.0% | nt | -2.0% | nt | nt
COc1ccccc1CCNC(=O)C(=O)NCC1OCCN1S(=O)(=O)c1ccc(Br)cc1 (configuration not stated) | 35.5µM* | ? | -2.7% | -1.6% | ? | i
O=C(CCl)N1N=C(c2ccco2)CC1c1ccco1 (configuration not stated) | ? | 11.2µM* | -15.5% | -84.6% | 10µM* | i
Cc1cc(C)cc(Nc2c3c(nc4ncnn24)CCC3)c1 | 12.6µM* | -22.6% | -35.6%[11.3 µM] | 2.1% | ? | i
Cn1cc(/C=C/c2ccnc3ccccc23)c2ccccc21 | nt | ? | nt | -59.0% | nt | nt
CCOc1ccc(C2C(=O)N(C3CCCCC3)CC(=O)N2C2CCCC2)cc1OC (configuration not stated) | nt | -3.2% | nt | -16.7% | nt | nt
CCOC(=O)COc1ccc2nsnc2c1 | 3.4% | 9.3% | -16.1% | 3.4% | -0.7% | i
COc1cc(-c2noc(C)c2C#Cc2ccc(N)cc2)cc(OC)c1OC | 4.0% | 10µM* | 1.0% | -0.3% | 18.6% | ?
COc1cc(NS(=O)(=O)c2ccc(N/C=C(\C#N)c3nc4ccccc4o3)cc2)nc(OC)n1 | 1.7% | -0.5% | 5.3% | 0.1% | 43.6% | i
Cc1cc(C)c(S(=O)(=O)c2ccc(Cl)cc2)c(Cl)n1 | -3.0% | 5.1% | -4.3% | 5.1% | -3.7% | i
CC/C(=N\NC(N)=O)c1ccc(OC)c(OC)c1 | 1.3% | 0.8% | 8.3% | -0.7% | 5.2% | i
O=C(NC(=S)NNC(=O)c1ccc(Cl)cc1Cl)c1cccnc1 | 20µM* | -4.2% | -17.5% | -22.7% | 12.6µM* | i
C=CCN1C(=O)N/C(=C/c2ccc(N3CCOCC3)o2)C1=O | 5.01µM* | nt | nt | nt | 7.08µM* | nt
O=S(=O)(c1ccc(Br)cc1)c1nc(-c2ccco2)oc1SCc1ccccc1F | nt | -23.0% | -0.3% | -19.5% | nt | i
Cn1c(=O)c2sccc2n2c(CCC(=O)NCc3ccccc3)nnc12 | nt | -4.4% | -1.2% | -5.2% | nt | i
CCC(C)NC(=S)Nc1ccccc1OC (configuration not stated) | -1.2% | 12.8% | -21.6% | 45.0% | 4.8% | i
C=C(C)c1nc(Oc2ccccc2)nc(Oc2ccccc2)n1 | nt | 11.2µM* | ? | -93.3% | nt | nt
Cc1ccc(C(=O)N/N=C\c2ccc(-c3ccc(Cl)cc3)o2)cn1 | 10µM* | ? | nt | -45.6% | 2.51µM* | i
Oc1ccc(Br)cc1/C=N/n1c(COc2ccccc2)n[nH]c1=S | ? | ? | -8.6% | -16.8% | 10µM* | i
SMILES | Gal4-VP16 FLuc | TGFb SMAD3 inh | ATXN2 expr inh | HepG2 viability | RORgamma inh | S2 tox
Cc1ccccc1Nc1oc(-c2ccccc2)nc1-c1ccccc1F | -4.1% | nt | nt | nt | -5.5% | nt
COc1ccc(N=Nc2n(C)c3ccccc3[n+]2C)cc1 | 2µM* | nt | nt | nt | 1.12µM* | nt
Cc1cccc2[nH]cc(/C=C3/C=Nc4ccccc43)c12 | nt | ? | nt | -27.8% | nt | nt
COc1cc(C(=O)NC2CCN(C)CC2)ccc1Nc1ncc2c(n1)N(CCc1ccccc1)CCC(=O)N2C | nt | ? | -1.7% | -67.9% | nt | i
CCOC(=O)N1CCc2c(sc3c2c(=O)n(CCc2ccccc2)c(=O)n3CC(=O)Nc2ccc(C)cc2)C1 | nt | 3.1% | nt | 2.1% | nt | nt
Cc1cccc(C(=O)Nc2nnc(S(=O)(=O)N(C)c3ccccc3C)s2)c1 | nt | 0.0% | nt | -36.8% | nt | nt
CCn1cc(C(=O)O)c(=O)c2cc(F)c(N3CCN(C(=S)NC(=O)c4ccc(F)c(F)c4)CC3)cc21 | ? | 4.5% | nt | -42.7% | ? | i
Cc1cccc2c(C(O)c3c[nH]c4c(C)cccc34)c[nH]c12 | nt | -19.0% | nt | 1.6% | nt | nt
Cc1[nH]n(-c2ccccc2)c(=O)c1N=Nc1ccc(C(N)=O)cc1 | -6.7% | -2.0% | ? | -0.1% | 37.1% | i
Cc1ccc(-c2cc(C(=O)Nc3ccccc3C)c3ccccc3n2)o1 | 12.6µM* | 20.6% | 4.9% | -14.5% | ? | i
NC1=NC[C@H](c2ccccc2)N1CCc1cc(C(F)(F)F)cc(C(F)(F)F)c1 | -8.1% | 11.2µM* | ? | -110.3% | -2.5% | nt
Cc1ccc(C(c2nc3ccccc3[nH]2)n2c(-c3ccccc3)nc3ccccc32)cc1 (configuration not stated) | nt | 20µM* | 8.5% | -61.1% | nt | ?
COc1cccc(N2CC(NC(=O)C3CC3)CC2=O)c1 (configuration not stated) | nt | -4.2% | nt | 1.1% | nt | nt
COC(=O)c1ccc(CC(=O)c2c(C)cc(O)cc2O)o1 | ? | -1.2% | 44.4% | -14.3% | 11.2µM* | i
Cc1ccc(-c2csc3ncnc(SCC(=O)Nc4nnc(C)s4)c23)cc1 | -6.3% | -0.6% | 1.4% | -1.6% | -44.3% | i
COc1ccc(OCC(=O)Nc2ccc3c(c2)N(C)C(=O)c2ccccc2S3)cc1 | nt | -11.3% | ? | -11.1% | nt | ?
COc1cccc(N2CCN(C(=O)C3CCC(CNS(=O)(=O)c4ccc(Br)s4)CC3)CC2)c1 (configuration not stated) | nt | ? | -21.1% | -22.3% | nt | i
N#CC1=C(N)NC(SCC(=O)Nc2ccc(Br)cc2)=C(C#N)C12CCCCC2 | -13.3% | 17.8µM* | -20.9% | -79.4% | 37.3% | i
S=c1nc(C2CC2)n(-c2ccccc2)[nH]1 | ? | -7.9% | 20.3% | 13.1% | 7.94µM* | i
